Some test systems named below: EKVX NSCLC; SN12C renal; UO-31 renal; TK-10 renal; ACHN renal; CAKI-1 renal; A498 renal; CCRF-CEM leukemia; MOLT-4 leukemia; SR leukemia; RPMI-8226 leukemia; OVCAR-8 ovarian; OVCAR-5 ovarian; OVCAR-4 ovarian; SK-OV-3 ovarian; IGROV1 ovarian; OVCAR-3 ovarian; HS 578T breast; NCI/ADR-RES ovarian; T-47D breast.
Common to all, as to assay: NCI-60 one-dose screen, 48 h (100 = growth as untreated, 0 = no growth, -100 = all killed)

“And” between values parts separate entries of the source, which are not always exact repeats. Identical values can stand only once. The panel holds about 83,000 compounds, 20% with a hit somewhere; the sample as a whole holds those more often.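 Cells were grown in 96-well plates and exposed to the test compound at a single concentration for 48 hours; results are reported as percent growth, with values below 10 considered active.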 Unmarked numbers belong to inactive results. The source made the active and inactive calls.

Consider `COc1cc(C(C)(C)C)cc(OC)c1C(O)(c1c(OC)cc(C(C)(C)C)cc1OC)c1c(OC)cc(C(C)(C)C)cc1OC`, for which the growth in the assay with EKVX NSCLC (10 µM) was -50.5% (active); in the assay with SN12C renal (10 µM), -80.2% (active); in the assay with UO-31 renal (10 µM), -75.7% (active); with TK-10 renal (10 µM), -90.8% (active); in the assay on ACHN renal (10 µM), -93% (active); in the assay on CAKI-1 renal (10 µM) it was -69.1% (active). Besides, the growth in the assay with A498 renal (10 µM) was -79.4% (active); in the assay with CCRF-CEM leukemia (10 µM) it was -68% (active); in the assay on MOLT-4 leukemia (10 µM), -81% (active); with SR leukemia (10 µM), -77.5% (active); with RPMI-8226 leukemia (10 µM) it was -27.1% (active); in the assay with OVCAR-8 ovarian (10 µM), -64.3% (active). In addition, the growth is -100% (active) in the assay with OVCAR-5 ovarian (10 µM); -99.6% (active) in the assay with OVCAR-4 ovarian (10 µM); -86.7% (active) in the assay on SK-OV-3 ovarian (10 µM); 2.83% (active) in the assay with IGROV1 ovarian (10 µM); -94.1% (active) in the assay on OVCAR-3 ovarian (10 µM); -33.3% (active) with HS 578T breast (10 µM). For the same molecule, the growth in the assay on NCI/ADR-RES ovarian (10 µM) is -56.8% (active); in the assay on T-47D breast (10 µM), -30.2% (active).

Turning to `O=c1[nH]cc(F)c(=O)[nH]1`, the growth in the assay on EKVX NSCLC (10 µM) was 74.3% and 82.4%; in the assay with EKVX NSCLC (25 µM), 58.4%; in the assay with EKVX NSCLC (50 µM), 62.8%; in the assay with SN12C renal (10 µM) it was 57% and 73%; with SN12C renal (25 µM), 54%; with SN12C renal (50 µM), 46.3%. Moreover, the growth with UO-31 renal (10 µM) was 29.3% and 41.7%; in the assay with UO-31 renal (25 µM), 41.3%; in the assay with UO-31 renal (50 µM), 38.2%; in the assay with TK-10 renal (10 µM), 71.2%; in the assay with TK-10 renal (25 µM) it was 66.9%; in the assay on ACHN renal (10 µM), 39.8% and 60.1%. The growth is 39.3% in the assay on ACHN renal (25 µM); 36.9% in the assay on ACHN renal (50 µM); 28.5% and 63.3% in the assay with CAKI-1 renal (10 µM); 39.4% in the assay on CAKI-1 renal (25 µM); 43.2% in the assay on CAKI-1 renal (50 µM); 40.1% in the assay with A498 renal (10 µM). Also, the growth in the assay on A498 renal (25 µM) was -16.3% (active); with A498 renal (50 µM), 52.6%; in the assay with CCRF-CEM leukemia (10 µM) it was 56.3% and 65.9%; in the assay with CCRF-CEM leukemia (25 µM) it was 57.1%; in the assay on CCRF-CEM leukemia (50 µM), 50%; in the assay on MOLT-4 leukemia (10 µM), 57.5% and 74.9%. In addition, the growth in the assay on MOLT-4 leukemia (25 µM) is 43.1%; in the assay on MOLT-4 leukemia (50 µM), 37.6%; in the assay on SR leukemia (10 µM) it was 27.6% and 37.4%; in the assay on SR leukemia (25 µM), 24.8%; with SR leukemia (50 µM), 31.6%; in the assay on RPMI-8226 leukemia (10 µM), 39.4% and 59.5%. The growth is 41.4% in the assay with RPMI-8226 leukemia (25 µM); 53.1% in the assay with OVCAR-8 ovarian (10 µM); 46.7% in the assay with OVCAR-8 ovarian (50 µM); 82.1% and 70.7% in the assay with OVCAR-5 ovarian (10 µM); 44.3% with OVCAR-5 ovarian (25 µM); 73% in the assay on OVCAR-5 ovarian (50 µM). For the same molecule, the growth in the assay on OVCAR-4 ovarian (10 µM) was 72.6% and 107%; with OVCAR-4 ovarian (25 µM), 59.4%; with OVCAR-4 ovarian (50 µM) it was 68.5%; in the assay on SK-OV-3 ovarian (10 µM), 70% and 74.7%; with SK-OV-3 ovarian (25 µM) it was 77.5%; in the assay with IGROV1 ovarian (10 µM) it was 54.3% and 44.1%. Also, the growth in the assay with IGROV1 ovarian (25 µM) is 51.2%; in the assay with IGROV1 ovarian (50 µM) it was 46.2%; with OVCAR-3 ovarian (10 µM) it was 52.5% and 72.2%; with OVCAR-3 ovarian (25 µM) it was 47.4%; in the assay with OVCAR-3 ovarian (50 µM), 31%; in the assay on HS 578T breast (10 µM), 99%. In addition, the growth was -10.8% (active) in the assay on HS 578T breast (25 µM); 58.8% in the assay with HS 578T breast (50 µM); 67.2% and 63.5% with NCI/ADR-RES ovarian (10 µM); 47.6% in the assay on NCI/ADR-RES ovarian (25 µM); 56.5% with NCI/ADR-RES ovarian (50 µM); 64.4% and 52.8% in the assay on T-47D breast (10 µM). The growth with T-47D breast (25 µM) was 56.7%.

`Cc1ccc2nc(N/N=C/c3ccc(C)s3)cc(C)c2c1`: the growth in the assay on TK-10 renal (100 µM) was -96.6% (active) and -100% (active).

As for `CN1CCN(c2ccc3nc(-c4ccc5nc(-c6ccc(O)cc6)[nH]c5c4)[nH]c3c2)CC1`, the growth was 105% with EKVX NSCLC (10 µM); 88.9% in the assay on SN12C renal (10 µM); 103% in the assay with UO-31 renal (10 µM); 111% in the assay with TK-10 renal (10 µM); 94.4% in the assay with ACHN renal (10 µM); 92.6% in the assay with CAKI-1 renal (10 µM). For the same molecule, the growth was 74% with CCRF-CEM leukemia (10 µM); 76.4% with MOLT-4 leukemia (10 µM); 67% in the assay on SR leukemia (10 µM); 107% in the assay on RPMI-8226 leukemia (10 µM); 61.9% with OVCAR-5 ovarian (10 µM); 89.8% in the assay on OVCAR-4 ovarian (10 µM). Further, the growth in the assay on SK-OV-3 ovarian (10 µM) was 84.4%; in the assay on IGROV1 ovarian (10 µM) it was 112%; in the assay on OVCAR-3 ovarian (10 µM), 66.4%; with NCI/ADR-RES ovarian (10 µM) it was 130%; with T-47D breast (10 µM), 39.2%.

`CSc1ccc2c(c1)C(N1CCN(C)CC1)Cc1ccccc1S2` (configuration not stated): the growth was 55.9% in the assay with EKVX NSCLC (10 µM); 35.6% with SN12C renal (10 µM); 15.5% in the assay on UO-31 renal (10 µM); 43.1% in the assay on TK-10 renal (10 µM); 12% in the assay on ACHN renal (10 µM); 19.5% in the assay on CAKI-1 renal (10 µM). The growth with A498 renal (10 µM) was 16.4%; in the assay with CCRF-CEM leukemia (10 µM) it was 31.7%; with MOLT-4 leukemia (10 µM), -23.3% (active); in the assay on SR leukemia (10 µM) it was -32.8% (active); with RPMI-8226 leukemia (10 µM) it was 24.3%; in the assay on OVCAR-8 ovarian (10 µM) it was 67.9%. Also, the growth was 41.7% with OVCAR-5 ovarian (10 µM); 36.1% with OVCAR-4 ovarian (10 µM); 86.2% in the assay on SK-OV-3 ovarian (10 µM); 20.8% in the assay with IGROV1 ovarian (10 µM); 61.4% in the assay with OVCAR-3 ovarian (10 µM); 39.8% in the assay with HS 578T breast (10 µM). The growth was 49.2% with NCI/ADR-RES ovarian (10 µM) and 43.3% with T-47D breast (10 µM).

For `BrC/C=C/C[P+](c1ccccc1)(c1ccccc1)c1ccccc1`, the growth is 70.2% in the assay with EKVX NSCLC (10 µM); 64.4% in the assay on SN12C renal (10 µM); 66.2% in the assay with UO-31 renal (10 µM); 48.7% with TK-10 renal (10 µM); 43.4% in the assay with ACHN renal (10 µM); 103% in the assay on CAKI-1 renal (10 µM). The growth was 72.9% in the assay with A498 renal (10 µM); 37.9% in the assay on CCRF-CEM leukemia (10 µM); 79.7% in the assay on MOLT-4 leukemia (10 µM); 4.56% (active) with RPMI-8226 leukemia (10 µM); 28.3% with OVCAR-8 ovarian (10 µM); 85.2% in the assay with OVCAR-5 ovarian (10 µM). For the same molecule, the growth with OVCAR-4 ovarian (10 µM) was 98.8%; with SK-OV-3 ovarian (10 µM), 95.5%; in the assay on IGROV1 ovarian (10 µM), 83.8%; in the assay with OVCAR-3 ovarian (10 µM), 32.4%; in the assay on HS 578T breast (10 µM), 92.4%; in the assay on NCI/ADR-RES ovarian (10 µM), 96.7%. For the same molecule, the growth in the assay on T-47D breast (10 µM) was 10.7%.

For `CN(C)CCC(=O)c1c[nH]c2ccccc12`, the growth is 111% with EKVX NSCLC (10 µM); 104% in the assay on SN12C renal (10 µM); 77.3% with UO-31 renal (10 µM); 103% with TK-10 renal (10 µM); 105% in the assay with ACHN renal (10 µM); 94.4% in the assay with CAKI-1 renal (10 µM). In addition, the growth in the assay on A498 renal (10 µM) was 126%; in the assay on CCRF-CEM leukemia (10 µM), 96.2%; in the assay with MOLT-4 leukemia (10 µM), 93.6%; with SR leukemia (10 µM), 91.5%; in the assay on RPMI-8226 leukemia (10 µM) it was 98.1%; with OVCAR-8 ovarian (10 µM), 112%. Also, the growth in the assay with OVCAR-5 ovarian (10 µM) is 109%; in the assay on OVCAR-4 ovarian (10 µM), 111%; with SK-OV-3 ovarian (10 µM) it was 96.6%; in the assay with IGROV1 ovarian (10 µM), 106%; with OVCAR-3 ovarian (10 µM), 110%; with HS 578T breast (10 µM), 106%. The growth was 110% in the assay on NCI/ADR-RES ovarian (10 µM) and 84.1% in the assay on T-47D breast (10 µM).

(Values after PubChem BioAssay (NCI).)
